Reference: PubChem BioAssay AID1240 (Sanford-Burnham Center for Chemical Genomics, 2008)
Out of some 50,000 compounds screened, about 800 (1.6%) showed an effect of 50% or more. This is one part of a sample in which strong results are shown more often than they occur.

Each compound was assayed against Bcl-2-like protein 10 (Homo sapiens) (UniProt Q9HD36) (assay: TR3 peptide-Bcl-B binding displacers, biochemical primary FP assay, phenotype converters (AID 1240;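 note: 0% = Bcl-B with tracer peptide and DMSO and 100% = tracer peptide lacking Bcl-B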)). Settings: GST-Bcl-B / FITC-TR3 peptide fluorescence polarization; stronger effect = higher value; compound at 3.75 mg/L.
Bcl-2-like protein 10 (Homo sapiens), sequence (Q9HD36 whole entry, looked up): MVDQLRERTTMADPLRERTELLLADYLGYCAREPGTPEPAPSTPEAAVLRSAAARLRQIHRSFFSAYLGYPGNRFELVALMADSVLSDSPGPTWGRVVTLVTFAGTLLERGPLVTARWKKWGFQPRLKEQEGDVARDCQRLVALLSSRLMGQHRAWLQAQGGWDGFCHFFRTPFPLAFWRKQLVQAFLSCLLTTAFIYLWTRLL
In the case of `Cc1cc(/C=C2\C(=O)NC(=O)N(c3cccc(F)c3)C2=O)c(C)n1C`, the displacement is reported as 18.4%. `Cc1ccc(S(=O)(=O)Nc2cc(C(C(=O)OC(C)C)C(=O)C(F)(F)F)c(O)c3ccccc23)cc1` (centres undefined) showed a displacement of -5.6%. Work on `O=[N+]([O-])c1cc(C(F)(F)F)ccc1N/N=C/c1ccc(F)cc1` yielded a displacement of 6.3%. In the case of `O=C1C(=O)N(c2nncs2)C(c2ccc(F)cc2)/C1=C(\O)c1ccccc1` (centres undefined), the displacement is reported as 13.6%. Compound `CCOC(=O)c1c(NC(C)=O)sc(I)c1-c1ccccc1` has a displacement of 0.8%. Compound `COc1ccc(N(CC(=O)NCCc2ccccc2)S(C)(=O)=O)c(OC)c1` has a displacement of 3.4%. Work on `Cc1cc(C)c(C=C2C(=O)c3ccccc3C2=O)cc1C` yielded a displacement of -1.6%. In the case of `CCCOc1c(I)cc(I)cc1/C=C(/C#N)c1nc2ccc(C)cc2[nH]1`, the displacement is reported as -4.9%. Work on `CC(=O)NC1=NC(=O)/C(=C\c2cccs2)S1` yielded a displacement of 109%. Work on `C=CCN1C(=O)/C(=C\c2ccc(-c3ccc(C(=O)OCC)cc3)o2)SC1=S` yielded a displacement of 90.3%. `COc1ccc(Cc2nnc(NC(=O)Nc3ccccc3)s2)cc1` gave a displacement of 11.9%. `Cc1ccc(-n2cc(/C=c3\sc4nc5cc(C)c(C)cc5n4c3=O)cn2)cc1C` showed a displacement of -8.9%. `O=C1/C(=C/c2ccc(-c3ccccc3[N+](=O)[O-])o2)SC(=S)N1c1cccc(Cl)c1` gave a displacement of 73.5%. Compound `CCOc1cccc(C(=O)Nc2ccc(C(=O)Nc3cccc(-c4nc5ccccc5o4)c3)cc2)c1` has a displacement of 0.7%. Compound `c1ccc(-c2cc(-c3cc(-c4ccccc4)on3)no2)cc1` has a displacement of 2.6%. `N#Cc1c(-c2ccc(Br)cc2)cc(-c2ccc3c(c2)OCO3)c(C#N)c1N` gave a displacement of 4.5%. `C=CCOc1ccc(/C=C2\C(=O)C(C(=O)OC)=C(C)N2c2ccc(F)cc2)cc1` was tested, and the displacement was 127%. `O=[N+]([O-])c1ccc2oc(-c3ccccc3)nc2c1` gave a displacement of 5%. In the case of `Cc1cc(=O)c2c(C)nc(-c3ccccc3)nc2[nH]1`, the displacement is reported as 31.5%. In the case of `CCOC(=O)C1=C(O)/C(=C/c2ccc(Br)cc2)SC1=Nc1ccc([N+](=O)[O-])cc1`, the displacement is reported as 15%. `CC1=NN(c2ccccc2)C(=O)C1C(C)C[N+](=O)[O-]` (centres undefined) showed a displacement of -9.8%. Compound `C=CCN1C(=O)/C(=C\c2cc(Cl)ccc2OCc2ccccc2F)SC1=S` has a displacement of 60.2%. For `Cc1ccc(OCCOc2ccccc2/C=C2/SC(=S)N(C)C2=O)cc1`, the displacement was 3.3%. For `Cc1ccc2nc(/C(C#N)=C\c3ccc(Br)cc3)[nH]c2c1`, the displacement was 136%. Work on `O=C(c1ccccc1Cl)N1CCN(c2nc(-c3ccccc3)c3cc(Br)ccc3n2)CC1` yielded a displacement of -5.8%. `O=C1/C(=C/c2ccc(Br)cc2)SC(=S)N1Cc1ccco1` gave a displacement of 104%. `COc1ccccc1NC(=O)CSc1ncn[nH]1` showed a displacement of 2.5%. In the case of `O=C(Nc1cccc(C(F)(F)F)c1)c1nn2c(c1Br)NC(c1cccs1)CC2C(F)(F)F` (centres undefined), the displacement is reported as 4.5%. In the case of `COc1ccc(Nc2ncnc3ccc(C)cc23)cc1`, the displacement is reported as 9%. `Cc1cccc(OCCn2cc(C=C3C(=O)NC(=S)NC3=O)c3ccccc32)c1` was tested, and the displacement was 11.2%. Work on `COc1cc(C(=O)NN2C(=O)/C(=C/c3ccc(OC)c(OC)c3)SC2=S)ccc1O` yielded a displacement of -28.1%. In the case of `O=C(Nc1ccc(-c2nc3ccccc3c(=O)o2)cc1)c1cccc([N+](=O)[O-])c1`, the displacement is reported as -5.5%. `Cc1c(OCc2ccc(C(=O)O)cc2)ccc2c3c(c(=O)oc12)CCC3` gave a displacement of 8.3%. `Cc1occc1C(=O)NC1CCCCCC1` was tested, and the displacement was -13.4%.
